Reference: PubChem BioAssay (NCATS)
Values joined by “and” are separate entries in the source; they are usually repeats but may differ in a detail not shown here. Equal entries are not always repeated. Results filed as inconclusive are left out. A number with no mark means an inactive call. Active and inactive are the calls of the source. The call rests on the fitted dose curve; in most records, active means well fitted curve in the direction sought with a large enough effect; inconclusive means small, poorly fitted or top-dose-only effect, or another doubt; inactive means no such curve, though single readings can be large; an effect the other way counts as inactive or inconclusive.

Key:
[1] = target: Cellular tumor antigen p53 (Homo sapiens) (UniProt P04637); assay: Primary qHTS for small molecule compounds that upregulate eGFP-tagged delta133p53alpha (in N-terminal) cells. (AID 2060322); conditions: NCI-H358 eGFP-delta133p53alpha fluorescence, 24 h; activation: stronger effect = higher value; further: nearly all actives have a fitted effect of over 75% in size; further: potency means the concentration at half of the fitted maximal effect;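 on activation: series mostly up to about 56 µM; 0% = DMSO vehicle and 100% = reference activator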
Sequence of Cellular tumor antigen p53 (Homo sapiens) (P04637 whole entry, looked up): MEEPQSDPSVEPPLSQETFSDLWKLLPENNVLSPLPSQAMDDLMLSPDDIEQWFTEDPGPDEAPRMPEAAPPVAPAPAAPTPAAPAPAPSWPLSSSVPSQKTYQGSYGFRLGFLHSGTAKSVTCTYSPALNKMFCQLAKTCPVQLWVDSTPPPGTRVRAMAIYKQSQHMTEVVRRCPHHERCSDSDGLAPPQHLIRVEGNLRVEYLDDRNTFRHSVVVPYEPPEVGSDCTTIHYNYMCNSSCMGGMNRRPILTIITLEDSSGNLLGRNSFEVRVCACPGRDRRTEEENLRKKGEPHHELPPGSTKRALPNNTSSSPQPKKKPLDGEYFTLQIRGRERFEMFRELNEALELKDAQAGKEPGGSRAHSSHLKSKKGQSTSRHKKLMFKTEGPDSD
In short: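 NCI-H358 cells pre-induced 24 h with 10 ng/ml doxycycline to express N-terminal eGFP-delta133p53alpha, then dosed 24 h at 37C without doxycycline; fixed, Hoechst-stained, GFP intensity by laser scanning cytometry, normalized to DMSO (0%) and 57.5 uM 5-azacytidine (100%).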

[2] = target: Aldehyde dehydrogenase, mitochondrial (Homo sapiens) (UniProt P05091); assay: qHTS for Inhibitors of the Aldehyde Dehydrogenase Family (ALDH2) Primary screen (AID 2061308);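 further: plate controls were vehicle for no effect and reference inhibitor for full effect; nearly all actives have a fitted effect of over 55% in size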
[3] = target: Retinaldehyde dehydrogenase 3 (Homo sapiens) (UniProt P47895); assay: qHTS for Inhibitors of the Aldehyde Dehydrogenase Family (ALDH1A3) Validation screen (AID 2061312); further: on the % scale 0 is the no-effect control and ±100 the full control effect; nearly all actives have a fitted effect of over 45% in size
[4] = target: Retinaldehyde dehydrogenase 3 (Homo sapiens) (UniProt P47895); assay: qHTS for Inhibitors of the Aldehyde Dehydrogenase Family (ALDH1A3) Primary screen (AID 2061315);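 further: plate controls were DMSO vehicle for no effect and reference inhibitor for full effect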
[5] = BET inhibitor-based combinations targeting novel dependencies in MECOM-rearranged (r) AML: SET-2 cell line (AID 2202231); conditions: SET-2 AML cells viability, CellTiter-Glo luminescence, 48 h; viability: stronger effect = lower value, concentration not given here; further: nearly all actives have a fitted effect of over 35% in size; further: potency means the concentration at half of the fitted maximal effect;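 on viability: plate controls were DMSO treated cells for no effect and wells without cells for full effect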
In short: (§1)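 Luminescent ATP readout (CellTiter-Glo) after 48 hr drug exposure gives viability. Curves span 11 concentrations and are normalized to DMSO and empty wells. Activity is reported as area under the curve and its Z-transform within each cell line.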

[6] = BET inhibitor-based combinations targeting novel dependencies in MECOM-rearranged (r) AML: OCI-AML3 cell line (AID 2202232); conditions: Potency: OCI-AML3 viability; further: nearly all actives have a fitted effect of over 35% in size; further: potency means the concentration at half of the fitted maximal effect
In short: as §1

[7] = BET inhibitor-based combinations targeting novel dependencies in MECOM-rearranged (r) AML: MV-4-11 cell line (AID 2202233); further: nearly all actives have a fitted effect of over 45% in size; further: potency means the concentration at half of the fitted maximal effect
In short: (§2)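 Luminescent ATP readout (CellTiter-Glo, 15 min at room temperature) after 48 hr drug exposure gave viability. Dose-response curves, normalized to DMSO and empty-well controls, were summarized as area under the curve and its mean-centred Z-score.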

[8] = BET inhibitor-based combinations targeting novel dependencies in MECOM-rearranged (r) AML: HNT-34 cell line (AID 2202234); further: nearly all actives have a fitted effect of over 35% in size; further: potency means the concentration at half of the fitted maximal effect
In short: as §2

[9] = BET inhibitor-based combinations targeting novel dependencies in MECOM-rearranged (r) AML: UCSD-AML1 cell line (AID 2202235); further: nearly all actives have a fitted effect of over 40% in size; further: potency means the concentration at half of the fitted maximal effect
In short: as §2

[10] = BET inhibitor-based combinations targeting novel dependencies in MECOM-rearranged (r) AML: AML-191 cell line (AID 2202236; further: nearly all actives have a fitted effect of over 35% in size; further: potency means the concentration at half of the fitted maximal effect)
In short: as §1

[11] = BET inhibitor-based combinations targeting novel dependencies in MECOM-rearranged (r) AML: AML-194 cell line (AID 2202237; further: nearly all actives have a fitted effect of over 40% in size; further: potency means the concentration at half of the fitted maximal effect)
In short: as §1

SMILES	activation [1]	Potency [2]	Potency [3]	Potency [4]	Potency [5]	Potency [6]	Potency [7]	Potency [8]	Potency [9]	viability [5] [%]	Potency [10]	Potency [11]	Potency [1]
CC(C)c1cc(C(=O)N2Cc3ccc(CN4CCN(C)CC4)cc3C2)c(O)cc1O	-13.4%	inactive	inactive	inactive	263 nM (active)	296 nM (active)	74.2 nM (active)	209 nM (active)	263 nM (active)				
O=C(O)CCNc1cc(N2CCc3ccccc3CC2)nc(-c2ccccn2)n1	-6.15% and -0.477% and 0.955%	inactive	inactive	inactive		inactive	inactive	inactive	inactive	103	inactive	inactive	
NCC1CCN(c2nccc(-c3ccc4ccccc4c3)n2)CC1		inactive	inactive	inactive	16600 nM (active)	4680 nM (active)	4170 nM (active)	8330 nM (active)	2950 nM (active)		2630 nM (active)	2950 nM (active)	23900 nM (active)
CN(C)C1CCN(C(=O)c2ccc(NC(=O)Nc3nc(N4CCOCC4)nc(N4CCOCC4)n3)cc2)CC1	-12.1%	inactive	inactive	inactive	5250 nM (active)	132 nM (active)	105 nM (active)	105 nM (active)	296 nM (active)			590 nM (active)	
COc1cc2c(cc1-c1c(C)noc1C)ncc1[nH]c(=O)n([C@H](C)c3ccccn3)c12	5.5% and 9.55% and -13.4%	inactive	inactive	inactive	1320 nM (active)	468 nM (active)	417 nM (active)						
